Experimental data reported in PubChem BioAssay AID1159580 (chemical genetic matrix, 2015).
Values joined by “and” are separate entries in the source; they are usually repeats but may differ in a detail not shown here. Equal values may be shown once. The campaign covered roughly 5,500 compounds. About 2,000 (36%) were called active. Not shown: some 18% with an inconclusive outcome. Rule as the data show it: active = normalized growth mostly below about 0.91 (no sharp cut-off); inconclusive = no clear call, values can overlap the other calls; inactive = mostly above about 0.92. The list shows a part of the results.

Assay: chemical genetic growth profiling, strain panel (AID 1159580);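 also: tested at 20 µM; growth read once vehicle control cultures reached saturation at 30 °C; 1 = growth at the plate median or of vehicle wells; lower values mean less growth of the strain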
Conditions: S. cerevisiae deletion strains, growth OD

Measured: normalized growth

COc1ccccc1OCCNCC(O)COc1cccc2[nH]c3ccccc3c12 (stereo unspecified)
inactive: locus YAL013W, strain DEP1, hits give low values 0.999 | locus YAL021C, strain ccr4, hits give low values 1.01 | locus YAL026C, strain drs2, hits give low values 1.01 | locus YAL030W, strain snc1, hits give low values 1.02 | locus YBR009C, strain hhf1, hits give low values 1.02 | locus YBR021W, strain FUR4, hits give low values 0.988 | locus YBR023C, strain chs3, hits give low values 1.01 | locus YBR171W, strain sec66, hits give low values 1.02 | locus YBR229C, strain ROT2, hits give low values 1 | locus YBR231C, strain swc5, hits give low values 0.993 | locus YBR279W, strain paf1, hits give low values 1 | locus YCL011C, strain gbp2, hits give low values 1.01 | locus YCL016C, strain dcc1, hits give low values 1.03 | locus YCL029C, strain bik1, hits give low values 1.02 | locus YCL069W, strain vba3, hits give low values 1.01 | locus YCR088W, strain abp1, hits give low values 1.04 | locus YDL005C, strain med2, hits give low values 1.02 | locus YDL035C, strain GPR1, hits give low values 0.98 | locus YDL040C, strain nat1, hits give low values 1.02 | locus YDL074C, strain BRE1, hits give low values 0.957 | locus YDL101C, strain DUN1, hits give low values 1.01 | locus YDL134C, strain PPH21, hits give low values 1 | locus YDL185W, strain tfp1, hits give low values 1.01 | locus YDL192W, strain arf1, hits give low values 1.02 | locus YDR001C, strain nth1, hits give low values 1.01 | locus YDR069C, strain doa4, hits give low values 1 | locus YDR101C, strain arx1, hits give low values 1.01 | locus YDR137W, strain rgp1, hits give low values 1.05 | locus YDR150W, strain NUM1, hits give low values 1 | locus YDR159W, strain sac3, hits give low values 1.04 | locus YDR162C, strain NBP2, hits give low values 0.974 | locus YDR195W, strain ref2 1 | locus YDR297W, strain sur2, hits give low values 1.01 | locus YDR318W, strain mcm21, hits give low values 1.01 | locus YDR334W, strain swr1, hits give low values 1.03 | locus YDR335W, strain msn5, hits give low values 1 | locus YDR388W, hits give low values 1.01 | locus YDR392W, strain spt3, hits give low values 1.01 | locus YDR502C, strain sam2, hits give low values 1 | locus YEL003W, strain gim4, hits give low values 1.02 | locus YEL037C, strain rad23, hits give low values 1 | locus YEL061C, strain CIN8 (second series), hits give low values 1 | locus YEL061C, strain CIN8, hits give low values 0.997 | locus YER015W, strain faa2, hits give low values 1.02 | locus YER016W, strain bim1, hits give low values 0.986 | locus YER110C, hits give low values 1.02 | locus YER111C, strain swi4, hits give low values 1.02 | locus YER155C, strain BEM2 (second series), hits give low values 1.02 | locus YER155C, strain BEM2, hits give low values 0.986 | locus YER167W, strain BCK2, hits give low values 1 | locus YFR010W, strain ubp6, hits give low values 1.02 | locus YGL078C, strain dbp3, hits give low values 1.02 | locus YGL086W, strain mad1, hits give low values 1.01 | locus YGL167C, strain pmr1, hits give low values 1.02 | locus YGL173C, strain kem1, hits give low values 1.03 | locus YGL227W, strain vid30, hits give low values 1.01 | locus YGL240W, strain doc1, hits give low values 1.02 | locus YGL248W, strain PDE1, hits give low values 1.01 | locus YGL253W, strain hxk2, hits give low values 1.02 | locus YGR078C, strain PAC10, hits give low values 0.968 | locus YGR135W, strain pre9, hits give low values 1.01 | locus YGR229C, strain SMI1, hits give low values 0.957 | locus YGR252W, strain gcn5, hits give low values 0.948 | locus YHR013C, strain ard1, hits give low values 1.03 | locus YHR027C, strain rpn1, hits give low values 0.994 | locus YHR030C, strain SLT2, hits give low values 1.01 and 0.992 | locus YHR079C, strain IRE1 (second series), hits give low values 1.02 | locus YHR079C, strain IRE1, hits give low values 0.999 | locus YHR094C, strain hxt1, hits give low values 1.01 | locus YHR129C, strain ARP1, hits give low values 1.01 | locus YHR142W, strain chs7, hits give low values 1.03 | locus YHR200W, strain rpn10, hits give low values 1.02 | locus YIL066C, strain RNR3, hits give low values 1 | locus YIL073C, strain SPO22, hits give low values 1.11 | locus YIL125W, strain kgd1, hits give low values 1.02 | locus YIR030C, strain dcg1, hits give low values 1.02 | locus YJL092W, strain hpr5, hits give low values 1.01 | locus YJL095W, strain BCK1 (second series), hits give low values 1.02 | locus YJL095W, strain BCK1, hits give low values 0.976 and 1.01 | locus YJL115W, strain asf1, hits give low values 1.01 | locus YJL129C, strain trk1, hits give low values 1.02 | locus YJL134W, strain LCB3, hits give low values 1 | locus YJL154C, strain vps35, hits give low values 1.01 | locus YJL164C, strain tpk1, hits give low values 1.02 | locus YJL166W, strain qcr8, hits give low values 1.03 | locus YJL168C, strain set2, hits give low values 1.01 | locus YJL187C, strain SWE1 (second series), hits give low values 1.01 | locus YJL187C, strain SWE1, hits give low values 1.01 | locus YJR043C, strain POL32, hits give low values 0.998 | locus YJR066W, strain TOR1, hits give low values 0.935 | locus YJR075W, strain HOC1, hits give low values 0.983
